A549 tox: counter-screen for Nrf2 inhibitors: cytotoxicity in A549 cells; A549 ARE-Fluc cells, CellTiter-Fluor viability, 18-24 h; Potency, µM (titrated, usually from 46 µM), most hits filed as inhibitors; 390,000 compounds, 0.16% hits; AID 504648
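Cytotoxicity counterscreen: CellTiter-Fluor fluorescence was measured in A549 ARE_Fluc cells after 18-24 h of compound exposure in a concentration series. The subsequent BugLite luminescent read reports ARE-luciferase activity.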
KB-V1 cytotox: KB-V1 MDR subline cytotoxicity | KB-V1 MDR cells viability, CellTiter-Glo, 72 h | Potency, µM (doses to about 46.1 µM), most hits filed as cytotoxic | 400,000 compounds, 3.4% hits | AID 1347076; further: nearly all actives have a fitted effect of over 60% in size
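Compound-treated KB-V1 multidrug-resistant cells, 72 h, 37 degrees C; viability by CellTiter-Glo. Fitted qHTS curves give the values.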
Giardia kill: kills Giardia lamblia; Giardia lamblia trophozoite viability; activity change, % at 7.66 µM, hits read low; 340,000 compounds, 0.15% hits; AID 540267; in the data active means activity change below about -80%; inconclusive means between about -30% and that limit;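 further: parasites exposed to compound for two days anaerobically before the ATP read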
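Trophozoites 100 cells/well + cpd; 48 hrs, 37 deg C, anaerobic. ATPLite 1-Step added, 15-30 min RT, luminescence read (ATP-based viability).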
Nrf2 inh: blocks Nrf2 signaling; A549 ARE-Fluc reporter, luciferase luminescence, 18-24 h; Potency, µM (highest dose often 46 µM), usual class: inhibitors; 360,000 compounds, 2.1% hits; AID 504444; further: nearly all actives have a fitted effect of over 60% in size
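Nrf2 activity is the BugLite luminescence, read 15 min after reagent at room temperature, following CellTiter-Fluor cytotoxicity readout (30 min, 37C). Compound titrations were applied for 18-24 h to 5000 A549 ARE_Fluc cells/well in 5% FBS OPTI-MEM.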
PI4K2A inh: blocks human PI4K2A kinase activity. Q9BTU6. purified PI4K2A, ADP-Glo luminescence, 1 h; hits give low values. activity change, negative = inhibition, % at 76.9 µM. 420,000 compounds, 0.13% hits. AID 1346378; in the data active means activity change below about -50%; inconclusive means mostly about -30% to -49%
Target sequence (Q9BTU6 whole entry, looked up): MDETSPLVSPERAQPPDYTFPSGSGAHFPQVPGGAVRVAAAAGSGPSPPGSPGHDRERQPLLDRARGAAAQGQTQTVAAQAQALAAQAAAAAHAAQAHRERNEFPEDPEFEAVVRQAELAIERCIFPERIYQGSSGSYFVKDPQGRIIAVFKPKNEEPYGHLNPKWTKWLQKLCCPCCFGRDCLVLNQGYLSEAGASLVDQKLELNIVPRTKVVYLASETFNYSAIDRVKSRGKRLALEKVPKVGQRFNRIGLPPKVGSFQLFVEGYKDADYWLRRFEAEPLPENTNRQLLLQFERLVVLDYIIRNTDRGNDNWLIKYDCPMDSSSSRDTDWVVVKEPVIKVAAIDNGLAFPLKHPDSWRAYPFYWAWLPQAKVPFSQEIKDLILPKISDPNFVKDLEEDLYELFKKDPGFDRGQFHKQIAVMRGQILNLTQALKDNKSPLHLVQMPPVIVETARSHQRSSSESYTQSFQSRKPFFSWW
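ADP-Glo luminescence measured ADP generated by PI4K2A enzyme (4 ug/mL before mixing) with 1.2 mM PI substrate (pre-mix) and 300 microM ATP (pre-mix). Tris pH7.5 buffer with MgCl2, Triton X-100; 1 h reaction at ambient temperature.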
KB-3-1 tox: kills parental KB-3-1 adenocarcinoma cells; 400,000 compounds, 1.4% hits; Potency, µM (highest dose often 46.1 µM), actives largely listed as cytotoxic; KB-3-1 viability, CellTiter-Glo ATP luminescence, 72 h; further: nearly all actives have a fitted effect of over 60% in size
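Cytotoxicity measured as CellTiter-Glo luminescence after 72 h at 37 C. Compound titrations were pinned onto drug-naive KB-3-1 parental adenocarcinoma cells grown in DMEM with 10% FBS, and normalized data fitted to concentration-response curves.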
Hits are given with their value; ! = a repeat was not active. Sampled rows, rich in hits. Any-hit rate of the full collection: about 5.7%. Unless noted, the call rests on the fitted dose curve; in most records, active means well fitted curve in the direction sought with a large enough effect; inconclusive means small, poorly fitted or top-dose-only effect, or another doubt; inactive means no such curve, though single readings can be large; an effect the other way counts as inactive or inconclusive.

For CN1CCN(C(=O)/C(=C/c2ccccc2)c2ccccc2)CC1 the results were A549 tox inactive, KB-V1 cytotox inactive, Giardia kill inactive, Nrf2 inh inactive, PI4K2A inh inactive and KB-3-1 tox inconclusive.
`O=C(O)c1cc(F)c(S(=O)(=O)N2CCN(S(=O)(=O)c3ccc4c(c3)OCCO4)CC2)cc1F` gave A549 tox inactive and Nrf2 inh inconclusive.
For COC(=O)[C@]12C[C@H](CC(=O)NCc3cccs3)C(=O)N(Cc3ccco3)C1=C[C@H](COCc1ccccc1)O[C@@H]2C the results were PI4K2A inh inactive.
`CCc1cc(/C=C/c2ccnc3ccccc23)ccc1N(C)C` gave KB-V1 cytotox inconclusive and KB-3-1 tox 6.51µM.
O=S(=O)(c1cc(F)ccc1F)N1CCN(c2ncnc3ccccc23)CC1 was read as A549 tox inactive, KB-V1 cytotox 9.2µM, Giardia kill inactive, Nrf2 inh 12µM, PI4K2A inh inactive and KB-3-1 tox 5.2µM.
Screening CCOC(=O)N1CCN(CCC(=O)c2ccc(Cl)cc2)CC1 returned A549 tox inactive, KB-V1 cytotox inconclusive, Giardia kill inactive, Nrf2 inh inactive, PI4K2A inh inactive and KB-3-1 tox 21µM.
For COC(=O)[C@]12C[C@H](CC(=O)N3CCN(C(=O)c4ccco4)CC3)C(=O)N(Cc3ccco3)C1=C[C@H](C(C)C)O[C@@H]2C1CC1 the results were PI4K2A inh inactive.
Screening CCOc1ccc(C(=O)OCC(=O)Nc2cccnc2Cl)cc1OCC returned A549 tox inactive, KB-V1 cytotox 18.4µM, Giardia kill inactive, Nrf2 inh inactive, PI4K2A inh inactive and KB-3-1 tox inactive.
`Cc1ccc(C(=O)c2c3ccc(C(F)(F)F)cc3[n+]([O-])n2CCCN)cc1` gave A549 tox inconclusive, KB-V1 cytotox inactive, Giardia kill -90, Nrf2 inh inactive, PI4K2A inh inactive and KB-3-1 tox inactive.
For COc1ccc(COCC(O)CN(Cc2ccco2)Cc2ccccc2O)cc1 (configuration not stated) the results were A549 tox inactive, KB-V1 cytotox 20.6µM, Giardia kill inactive, Nrf2 inh inactive, PI4K2A inh inactive and KB-3-1 tox inactive.
Screening COc1cc2c(c(OC)c1OC)-c1ccc(SC)c(=O)cc1C(NC=O)CC2 (configuration not stated) returned A549 tox inconclusive, KB-V1 cytotox 0.29µM, Giardia kill inactive, Nrf2 inh inactive, PI4K2A inh inactive and KB-3-1 tox 0.0065µM.
`COc1cc(C(=O)N=c2sc3ccccc3n2C)cc(OC)c1OC` gave A549 tox inactive, KB-V1 cytotox 4.61µM, Giardia kill inactive, Nrf2 inh inactive, PI4K2A inh inactive and KB-3-1 tox inactive.
`CCOC(=O)[C@@]12CN(C(=O)OC(C)(C)C)CC=C1N(Cc1ccc(OC)cc1)C(=O)[C@H]2CC(=O)N1CCSCC1` gave PI4K2A inh inactive.
For O=C(NC1CCCCN(Cc2cccc(C(F)(F)F)c2)C1=O)c1ccc(Cl)c(Cl)c1 (configuration not stated) the results were PI4K2A inh inactive.
Screening S=C(NCC1CCCO1)NC1CCCCC1 (configuration not stated) returned A549 tox inactive, KB-V1 cytotox inactive, Giardia kill inactive, Nrf2 inh inactive, PI4K2A inh inactive and KB-3-1 tox inactive.
For CCCOC(=O)c1ccc(NC(=O)c2ccoc2C)cc1 the results were A549 tox inactive, KB-V1 cytotox inactive, Giardia kill inactive, Nrf2 inh inactive, PI4K2A inh inconclusive and KB-3-1 tox inactive.
For CC(=O)Nc1ccc(S(=O)(=O)NC2=C(N3CCN(Cc4ccccc4)CC3)C(=O)c3ccccc3C2=O)cc1 the results were A549 tox inactive, KB-V1 cytotox 18µM!, Giardia kill inactive, Nrf2 inh inactive, PI4K2A inh inactive and KB-3-1 tox inconclusive.
`COC(=O)c1ccccc1NC(=O)c1cc2c(s1)-c1ccccc1OC2` gave A549 tox inactive, KB-V1 cytotox inactive, Nrf2 inh inactive, PI4K2A inh inactive and KB-3-1 tox inactive.
For CC(C)C[C@H](NC1(C(=O)NC2CCCCC2)CCCCC1)C(=O)NCC(c1ccccc1)c1ccccc1 the results were PI4K2A inh inactive.
Screening CCN(CC)S(=O)(=O)c1ccc(C)c(NC(=O)CSc2nc3ccccc3[nH]2)c1 returned A549 tox inactive, KB-V1 cytotox inconclusive, Giardia kill inactive, Nrf2 inh inactive, PI4K2A inh inactive and KB-3-1 tox inactive.
Cc1ccc(S(=O)(=O)Nc2ccc3nc(C)oc3c2)cc1 was read as A549 tox inactive, KB-V1 cytotox 2.9µM, Giardia kill inactive, Nrf2 inh inconclusive, PI4K2A inh inactive and KB-3-1 tox inconclusive.
For COc1ccccc1/C=C/c1nc2ccccc2s1 the results were KB-V1 cytotox inactive and KB-3-1 tox inactive.
`O=C(Nc1ccc(Br)cn1)c1ccc(Br)s1` gave A549 tox inactive, KB-V1 cytotox 23µM, Giardia kill inactive, Nrf2 inh inconclusive, PI4K2A inh inactive and KB-3-1 tox inconclusive.
Screening Cc1ccc(C(=O)c2oc3ccccc3c2NC(=O)c2cc(-c3cc(C)ccc3O)n[nH]2)cc1 returned A549 tox inactive, KB-V1 cytotox inconclusive, Giardia kill inactive, Nrf2 inh 26µM, PI4K2A inh inactive and KB-3-1 tox inconclusive.
Screening CC(C)(C)C1CCc2onc(C(=O)NC3CCCC3)c2C1 (configuration not stated) returned A549 tox inactive, KB-V1 cytotox 16µM, Giardia kill inactive, PI4K2A inh inactive and KB-3-1 tox inconclusive.
For O=C(NCc1ccco1)c1cccc(NC(=O)c2ccccc2)c1 the results were A549 tox inactive, KB-V1 cytotox inactive, Giardia kill inactive, Nrf2 inh inactive, PI4K2A inh inactive and KB-3-1 tox inconclusive.
Screening CCc1cc(C(=O)N(C)CC(=O)Nc2c(Cl)cccc2Cl)sc1C returned A549 tox inactive, KB-V1 cytotox 18.4µM, Giardia kill inactive, Nrf2 inh inactive, PI4K2A inh inactive and KB-3-1 tox inactive.
`Cc1ccc(NC(=O)CN(C)C(=O)CSc2ccc3c(c2)OCCO3)cc1` gave A549 tox inactive, KB-V1 cytotox inactive, Giardia kill inactive, Nrf2 inh inactive, PI4K2A inh inactive and KB-3-1 tox inactive.
O=C(NNC(=O)c1sc2cccc(Cl)c2c1Cl)NC1CCCCC1 was read as A549 tox inactive, KB-V1 cytotox inactive, Giardia kill inactive, Nrf2 inh 9.2µM, PI4K2A inh inactive and KB-3-1 tox inactive.
Screening CN(C)c1nc(C(=O)Nc2ccccc2)nc(N(C)C)n1 returned A549 tox inactive, KB-V1 cytotox inactive, Giardia kill inactive, Nrf2 inh inactive, PI4K2A inh inactive and KB-3-1 tox inactive.

Assay outcomes: PubChem BioAssay, National Center for Advancing Translational Sciences (NCATS)
